Here are results for 8 molecules from PubChem BioAssay (EPA / NIEHS).

As a reminder, the AC50 is the concentration giving half of the maximal activity seen.

Structures are written as SMILES. Several values for one entry are separate records, joined by “and”; a condition that tells them apart may be missing. Identical values can stand only once. Records with an inconclusive call do not appear. Activity calls are given as the source filed them. How the source made its calls: active means hit-call score of the fitted dose curve at least 0.9, where 1 is the maximum; inconclusive means response in the unintended direction; inactive means score below 0.9.

For test [1], the target named is rat CYP3A2, Cyp3a2 (gene 266682) (UniProt P05183). As to the kind of experiment: NVS_ADME_rCYP3A2: NovaScreen (NVS) CYP450-related Enzyme Activity (ADME) Assay for rat CYP3A2 (AID 2283128). The method in brief: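 Fluorescence readout of extracted rat CYP3A2 activity 0.5 h post-dose, acetonitrile as negative control. Single-point testing in duplicate at 10 uM, followed by concentration series to a 20 uM maximum for actives.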
Sequence of rat CYP3A2, Cyp3a2 (gene 266682) (P05183 whole entry, looked up): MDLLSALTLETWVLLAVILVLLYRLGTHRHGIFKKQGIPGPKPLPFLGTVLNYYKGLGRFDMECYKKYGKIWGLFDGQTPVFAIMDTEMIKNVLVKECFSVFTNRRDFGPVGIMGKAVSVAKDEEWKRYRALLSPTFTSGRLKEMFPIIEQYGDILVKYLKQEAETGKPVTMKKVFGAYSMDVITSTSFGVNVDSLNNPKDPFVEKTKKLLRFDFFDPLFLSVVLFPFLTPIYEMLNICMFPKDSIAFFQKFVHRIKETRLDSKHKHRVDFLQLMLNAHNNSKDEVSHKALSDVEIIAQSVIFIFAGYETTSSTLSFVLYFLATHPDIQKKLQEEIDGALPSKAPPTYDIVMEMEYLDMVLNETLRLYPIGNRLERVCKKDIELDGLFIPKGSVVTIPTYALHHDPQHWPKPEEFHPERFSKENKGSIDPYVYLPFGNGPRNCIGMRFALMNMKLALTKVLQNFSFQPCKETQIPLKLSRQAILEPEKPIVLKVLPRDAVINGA

The target of test [2] is human AKT serine/threonine Kinase 2 (AKT2), AKT2 (gene 208) (UniProt P31751). As to the kind of experiment: NVS_ENZ_hAKT2: NovaScreen (NVS) Enzymatic Assay for human AKT serine/threonine Kinase 2 (AKT2) (AID 2283141). The essentials:
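Cell-free fluorescence/electrophoretic mobility shift readout of recombinant human AKT2 activity, 1 h after chemical dosing. Duplicate primary screen at 25 uM, then singleton concentration-response up to 50 uM; loss of signal versus DMSO baseline.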

Test [3] deals with Histone deacetylase 3 (Homo sapiens) (UniProt O15379). As to the kind of experiment: NVS_ENZ_hHDAC3: NovaScreen (NVS) Enzymatic Assay for human Histone Deacetylase 3 (HDAC3) (AID 2283163). The essentials:
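Cell-free enzyme format: loss of fluorescent product after mobility-shift separation, 1 h incubation, recombinant human HDAC3. Single 25 uM duplicate screen first, then concentration series to a 50 uM top for hits; DMSO as baseline.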

Test [4] deals with human Caspase 5 (CASP5), CASP5 (gene 838) (UniProt P51878). As to the kind of experiment: NVS_ENZ_hCASP5: NovaScreen (NVS) Enzymatic Assay for human Caspase 5 (CASP5) (AID 2283137). The essentials:
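Chemicals were first tested in duplicate at 25 uM against recombinant caspase 5 from E. coli. Activity was read by fluorescence intensity 2 hours after dosing. Those passing a preset inhibition threshold were retested in singleton concentration-response up to 50 uM.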

The target of a further test is Caspase-3 (Homo sapiens) (UniProt P42574). As to the kind of experiment: NVS_ENZ_hCASP3: NovaScreen (NVS) Enzymatic Assay for human Caspase 3 (CASP3) (AID 2283139). The essentials:
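Single-concentration screening at 25 uM in duplicate, with concentration-response follow-up to a 50 uM maximum for chemicals passing the threshold. Caspase-3 (human, E. coli-expressed) activity was read as substrate fluorescence after 1 h, with loss of signal relative to DMSO.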

The target of another test is CDK2 (gene 1017) (UniProt P24941). As to the kind of experiment: NVS_ENZ_hCDK2: NovaScreen (NVS) Enzymatic Assay for human Cyclin-Cependent Kinase 2 (CDK2) (AID 2283144). The essentials:
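Compounds screened in duplicate at 25 uM, then in singleton concentration-response to a maximum of 50 uM, against recombinant CDK2; kinase activity read 1 hr after dosing by fluorescence with mobility-shift separation of substrate and product.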

Test [5] addresses human Casein Kinase 1-delta (CK1D), CSNK1D (gene 1453) (UniProt P48730). As to the kind of experiment: NVS_ENZ_hCK1D: NovaScreen (NVS) Enzymatic Assay for human Casein Kinase 1-delta (CK1D) (AID 2283148). The method in brief: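 Recombinant human CK1-delta, cell-free; fluorescent substrate with electrophoretic mobility-shift separation of product, read 1 h after dosing. Single 25 uM duplicate screen, then concentration-response up to 50 uM; loss of signal vs DMSO.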

The target in test [6] is human Colony Stimulating Factor 1 Receptor (CSF1R), CSF1R (gene 1436) (UniProt P07333). As to the kind of experiment: NVS_ENZ_hCSF1R: NovaScreen (NVS) Enzymatic Assay for human Colony Stimulating Factor 1 Receptor (CSF1R) (AID 2283150). The method in brief:
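Compounds screened in duplicate at 25 uM, then concentration-response (top 50 uM) for those passing threshold such as 30% inhibition; recombinant CSF1R activity measured 1 h post-dosing via fluorescent substrate/product mobility-shift separation, loss of signal versus DMSO.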

Test [7] has as its target human FYN Proto-Oncogene, Src family Tyrosine Kinase (Fyn), FYN (gene 2534) (UniProt P06241). As to the kind of experiment: NVS_ENZ_hFyn: NovaScreen (NVS) Enzymatic Assay for human FYN Proto-Oncogene, Src family Tyrosine Kinase (Fyn) (AID 2283161). The essentials:
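Cell-free kinase activity read by fluorescence after mobility-shift separation of substrate and product, 1 h post-dose. Initial single concentration 25 uM in duplicate, then concentration-response follow-up; DMSO baseline.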

In test [8] the target is human Insulin Receptor (InsR), INSR (gene 3643) (UniProt P06213). As to the kind of experiment: NVS_ENZ_hInsR: NovaScreen (NVS) Enzymatic Assay for human Insulin Receptor (InsR) (AID 2283168). The method in brief:
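Cell-free enzyme assay read 1 h post-dose by fluorescence after substrate/product mobility-shift separation. Duplicate 25 uM primary screen, then singleton concentration-response up to 50 uM for compounds passing threshold; loss of signal vs DMSO.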

For test [9], the target named is human Janus Kinase 2 (Jak2), JAK2 (gene 3717) (UniProt O60674). As to the kind of experiment: NVS_ENZ_hJak2: NovaScreen (NVS) Enzymatic Assay for human Janus Kinase 2 (Jak2) (AID 2283169). The essentials:
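Single-point duplicate screen at 25 uM, with hits run in concentration series to a 50 uM top dose. Substrate-product separation by mobility shift with fluorescence detection, 1 h post-dosing; DMSO baseline.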

The target of test [10] is Mitogen-activated protein kinase 3 (Homo sapiens) (UniProt P27361). As to the kind of experiment: NVS_ENZ_hMAPK3: NovaScreen (NVS) Enzymatic Assay for human Mitogen-Activated Protein Kinase 3 (MAPK 3) (AID 2283177). The essentials:
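Chemicals were first tested in duplicate at 25 uM, with hits re-run as concentration series (max 50 uM). Recombinant enzyme activity, measured 1 h post-dose in a cell-free format, was read by fluorescence/mobility shift relative to DMSO.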

For test [11], the target named is human Caspase 8 (CASP8), CASP8 (gene 841) (UniProt Q14790). As to the kind of experiment: NVS_ENZ_hCASP8: NovaScreen (NVS) Enzymatic Assay for human Caspase 8 (CASP8) (AID 2283146). The method in brief:
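The primary screen tested compounds in duplicate at a single 25 uM concentration, with actives followed up in concentration series. Activity of recombinant (E. coli) protease was measured by fluorescence 1 h post-dose, as signal loss against DMSO.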

For test [12], the target named is human Elastase, ELANE (gene 1991) (UniProt P08246). As to the kind of experiment: NVS_ENZ_hElastase: NovaScreen (NVS) Enzymatic Assay for human Elastase (AID 2283153). The essentials: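 Concentration-response to 50 uM max, run singly for chemicals passing a threshold (e.g., 30% inhibition) in a duplicate 25 uM single-point screen. Neutrophil-derived human elastase, absorbance read-out of enzyme activity at 1.5 h; DMSO baseline.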
Sequence of human Elastase, ELANE (gene 1991) (P08246 whole entry, looked up): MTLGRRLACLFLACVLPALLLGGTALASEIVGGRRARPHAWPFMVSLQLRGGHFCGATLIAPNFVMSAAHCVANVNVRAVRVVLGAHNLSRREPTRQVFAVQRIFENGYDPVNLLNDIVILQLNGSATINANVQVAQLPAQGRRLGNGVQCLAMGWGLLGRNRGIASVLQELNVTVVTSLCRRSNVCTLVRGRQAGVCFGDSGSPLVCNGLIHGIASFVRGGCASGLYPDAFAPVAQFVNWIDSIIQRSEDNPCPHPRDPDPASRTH

For test [13], the target named is Glycogen synthase kinase-3 beta (Homo sapiens) (UniProt P49841). As to the kind of experiment: NVS_ENZ_hGSK3b: NovaScreen (NVS) Enzymatic Assay for human Glycogen Synthase Kinase-3 beta (GSK3b) (AID 2283165). The essentials: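 Recombinant enzyme with specific fluorescent substrate, 1 h, product separated by electrophoretic mobility shift. Primary duplicate screen at 25 uM; actives (e.g. 30% inhibition) followed in singleton concentration-response to 50 uM. Signal loss fitted versus DMSO.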

Sequence of human Caspase 5 (CASP5), CASP5 (gene 838) (P51878 whole entry, looked up): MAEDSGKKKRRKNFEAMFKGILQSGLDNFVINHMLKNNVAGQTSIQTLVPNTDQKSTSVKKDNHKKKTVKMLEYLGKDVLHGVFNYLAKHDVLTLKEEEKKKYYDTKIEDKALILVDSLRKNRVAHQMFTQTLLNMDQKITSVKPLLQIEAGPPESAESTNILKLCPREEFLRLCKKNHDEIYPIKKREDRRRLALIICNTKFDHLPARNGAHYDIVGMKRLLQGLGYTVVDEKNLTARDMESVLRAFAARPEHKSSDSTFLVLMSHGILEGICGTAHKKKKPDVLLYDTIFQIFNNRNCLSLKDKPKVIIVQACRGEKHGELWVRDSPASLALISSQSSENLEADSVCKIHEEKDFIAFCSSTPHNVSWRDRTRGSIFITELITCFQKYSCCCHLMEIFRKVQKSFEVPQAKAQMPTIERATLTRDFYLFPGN
Sequence of human FYN Proto-Oncogene, Src family Tyrosine Kinase (Fyn), FYN (gene 2534) (P06241 whole entry, looked up): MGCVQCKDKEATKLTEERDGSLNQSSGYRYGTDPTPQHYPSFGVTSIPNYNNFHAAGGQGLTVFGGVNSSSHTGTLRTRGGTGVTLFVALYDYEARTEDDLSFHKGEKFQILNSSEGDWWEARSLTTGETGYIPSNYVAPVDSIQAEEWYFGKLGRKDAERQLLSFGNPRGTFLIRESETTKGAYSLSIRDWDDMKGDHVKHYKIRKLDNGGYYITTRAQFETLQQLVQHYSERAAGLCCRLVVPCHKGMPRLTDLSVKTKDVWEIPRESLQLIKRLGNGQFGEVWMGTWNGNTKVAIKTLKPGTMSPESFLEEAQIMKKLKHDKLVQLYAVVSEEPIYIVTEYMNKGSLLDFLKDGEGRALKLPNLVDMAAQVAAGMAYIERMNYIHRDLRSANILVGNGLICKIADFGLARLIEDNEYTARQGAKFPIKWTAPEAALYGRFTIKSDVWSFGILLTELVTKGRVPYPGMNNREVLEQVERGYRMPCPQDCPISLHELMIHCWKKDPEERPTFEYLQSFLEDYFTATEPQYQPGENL
Sequence of human AKT serine/threonine Kinase 2 (AKT2), AKT2 (gene 208) (P31751 whole entry, looked up): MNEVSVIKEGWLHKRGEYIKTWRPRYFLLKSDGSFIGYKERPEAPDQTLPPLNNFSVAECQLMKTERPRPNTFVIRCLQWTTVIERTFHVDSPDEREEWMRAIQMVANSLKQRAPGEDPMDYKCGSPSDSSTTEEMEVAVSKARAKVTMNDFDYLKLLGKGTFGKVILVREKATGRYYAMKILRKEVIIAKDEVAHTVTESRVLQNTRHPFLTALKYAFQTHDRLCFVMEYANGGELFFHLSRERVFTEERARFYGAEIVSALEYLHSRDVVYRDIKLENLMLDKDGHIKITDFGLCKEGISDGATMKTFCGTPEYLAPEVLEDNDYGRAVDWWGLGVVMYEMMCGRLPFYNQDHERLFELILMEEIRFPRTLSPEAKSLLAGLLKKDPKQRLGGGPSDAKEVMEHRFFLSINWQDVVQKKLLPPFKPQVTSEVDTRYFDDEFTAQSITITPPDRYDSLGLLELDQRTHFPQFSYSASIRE
Sequence of human Janus Kinase 2 (Jak2), JAK2 (gene 3717) (O60674 whole entry, looked up): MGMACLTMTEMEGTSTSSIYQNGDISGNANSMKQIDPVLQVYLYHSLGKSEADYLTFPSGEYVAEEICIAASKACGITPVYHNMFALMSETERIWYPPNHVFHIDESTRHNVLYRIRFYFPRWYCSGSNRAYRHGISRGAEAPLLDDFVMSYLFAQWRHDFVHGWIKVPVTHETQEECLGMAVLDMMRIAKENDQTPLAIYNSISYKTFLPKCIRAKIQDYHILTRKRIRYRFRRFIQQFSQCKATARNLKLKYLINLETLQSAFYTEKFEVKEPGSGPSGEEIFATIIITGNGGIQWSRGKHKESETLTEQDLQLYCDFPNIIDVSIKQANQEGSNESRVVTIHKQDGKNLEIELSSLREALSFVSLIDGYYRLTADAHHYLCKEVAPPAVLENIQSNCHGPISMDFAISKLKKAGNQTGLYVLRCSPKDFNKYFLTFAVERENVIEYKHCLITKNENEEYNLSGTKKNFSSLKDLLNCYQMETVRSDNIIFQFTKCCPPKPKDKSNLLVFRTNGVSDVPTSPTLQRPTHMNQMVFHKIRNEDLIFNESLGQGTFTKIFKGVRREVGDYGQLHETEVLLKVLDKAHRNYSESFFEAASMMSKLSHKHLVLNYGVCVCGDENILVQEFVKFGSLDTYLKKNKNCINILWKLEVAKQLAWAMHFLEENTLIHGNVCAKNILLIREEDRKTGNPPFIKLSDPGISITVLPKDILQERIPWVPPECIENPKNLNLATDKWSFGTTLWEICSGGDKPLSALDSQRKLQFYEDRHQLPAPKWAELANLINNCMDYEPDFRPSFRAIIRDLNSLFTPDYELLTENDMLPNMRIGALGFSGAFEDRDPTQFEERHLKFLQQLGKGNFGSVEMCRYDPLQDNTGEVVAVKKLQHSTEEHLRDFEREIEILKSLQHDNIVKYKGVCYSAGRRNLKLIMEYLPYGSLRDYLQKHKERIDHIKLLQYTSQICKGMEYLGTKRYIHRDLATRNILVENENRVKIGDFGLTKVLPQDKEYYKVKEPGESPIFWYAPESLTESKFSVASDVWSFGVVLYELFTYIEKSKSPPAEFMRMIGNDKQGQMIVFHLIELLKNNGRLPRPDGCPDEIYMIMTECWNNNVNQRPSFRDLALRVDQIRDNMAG
Sequence of human Casein Kinase 1-delta (CK1D), CSNK1D (gene 1453) (P48730 whole entry, looked up): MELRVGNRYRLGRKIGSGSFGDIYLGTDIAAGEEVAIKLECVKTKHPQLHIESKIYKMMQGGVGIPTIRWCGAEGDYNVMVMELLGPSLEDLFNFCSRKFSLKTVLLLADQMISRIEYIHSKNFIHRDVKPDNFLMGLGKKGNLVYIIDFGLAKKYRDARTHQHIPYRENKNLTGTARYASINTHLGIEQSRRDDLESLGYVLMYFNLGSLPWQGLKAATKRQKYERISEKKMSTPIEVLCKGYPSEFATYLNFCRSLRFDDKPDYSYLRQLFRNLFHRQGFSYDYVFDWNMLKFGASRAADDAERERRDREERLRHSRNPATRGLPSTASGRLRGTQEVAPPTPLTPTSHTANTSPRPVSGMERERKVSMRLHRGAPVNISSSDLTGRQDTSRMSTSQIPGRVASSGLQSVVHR
Sequence of human Colony Stimulating Factor 1 Receptor (CSF1R), CSF1R (gene 1436) (P07333 whole entry, looked up): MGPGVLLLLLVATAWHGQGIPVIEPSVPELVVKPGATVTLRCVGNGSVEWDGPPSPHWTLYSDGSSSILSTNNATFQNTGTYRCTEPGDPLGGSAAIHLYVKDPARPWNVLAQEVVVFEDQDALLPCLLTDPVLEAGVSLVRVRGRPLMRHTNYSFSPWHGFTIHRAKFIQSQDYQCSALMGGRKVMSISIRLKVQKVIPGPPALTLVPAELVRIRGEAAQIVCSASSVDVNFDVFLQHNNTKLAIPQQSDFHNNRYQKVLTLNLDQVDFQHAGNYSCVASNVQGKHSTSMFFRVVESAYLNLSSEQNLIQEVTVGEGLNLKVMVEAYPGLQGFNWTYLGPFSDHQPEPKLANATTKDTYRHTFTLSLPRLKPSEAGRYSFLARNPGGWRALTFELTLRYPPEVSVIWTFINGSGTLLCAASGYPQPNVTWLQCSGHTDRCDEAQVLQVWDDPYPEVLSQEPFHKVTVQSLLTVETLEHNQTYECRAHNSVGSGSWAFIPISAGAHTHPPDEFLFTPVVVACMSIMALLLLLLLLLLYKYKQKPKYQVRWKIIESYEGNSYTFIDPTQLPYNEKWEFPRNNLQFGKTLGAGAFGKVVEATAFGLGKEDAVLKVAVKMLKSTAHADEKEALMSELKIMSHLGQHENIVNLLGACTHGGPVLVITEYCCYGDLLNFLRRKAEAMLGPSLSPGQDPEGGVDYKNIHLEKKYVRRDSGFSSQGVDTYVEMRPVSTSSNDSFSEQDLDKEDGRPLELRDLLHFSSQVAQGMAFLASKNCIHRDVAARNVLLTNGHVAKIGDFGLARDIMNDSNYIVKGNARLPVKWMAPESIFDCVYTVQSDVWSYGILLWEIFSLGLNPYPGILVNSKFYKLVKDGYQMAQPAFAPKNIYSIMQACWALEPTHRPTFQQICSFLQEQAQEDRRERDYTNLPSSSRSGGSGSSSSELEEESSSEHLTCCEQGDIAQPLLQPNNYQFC
Sequence of Caspase-3 (Homo sapiens) (P42574 whole entry, looked up): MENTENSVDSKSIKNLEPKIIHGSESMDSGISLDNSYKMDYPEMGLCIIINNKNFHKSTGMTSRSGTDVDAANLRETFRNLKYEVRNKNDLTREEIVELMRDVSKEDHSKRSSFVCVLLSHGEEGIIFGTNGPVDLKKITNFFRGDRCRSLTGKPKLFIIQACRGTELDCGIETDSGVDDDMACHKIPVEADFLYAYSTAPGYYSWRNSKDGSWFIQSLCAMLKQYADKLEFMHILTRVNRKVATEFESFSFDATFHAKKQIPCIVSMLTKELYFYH

`C#C[C@]1(O)CC[C@H]2[C@@H]3CCc4cc(O)ccc4[C@H]3CC[C@@]21C`: the half-maximal activity concentration (AC50) in test [1] is 1.2 µM (active) and 2.59 µM (active) and 1.12 µM (active).
`C[C@]12CC[C@@H]3c4ccc(O)cc4CC[C@H]3[C@@H]1CC[C@@H]2O`: in [1], the half-maximal activity concentration (AC50) is 1.48 µM (active). Also, the call in test [2] and in test [3] was inactive.
As to `O=[N+]([O-])c1cc(N(CCO)CCO)ccc1NCCO`, the AC50 in [4] was 8.66 µM (active).
`Nc1ccc(N)c([N+](=O)[O-])c1`: in test [4], the AC50 is 8.68 µM (active) and 13.7 µM (active).
`CCCCOCCOCCO`: the call with Caspase-3 (Homo sapiens) was inactive.
Consider `CC/C(=C(\c1ccccc1)c1ccc(OCCN(C)C)cc1)c1ccccc1`, for which the outcome (in [2]; with CDK2 (gene 1017); in test [5]; in test [6]; in test [8]; in [10]) was inactive. For the same molecule, the AC50 was 22.9 µM (active) in test [7] and 11.1 µM (active) in test [9].
As for `O=C(c1ccc(OCCN2CCCCC2)cc1)c1c(-c2ccc(O)cc2)sc2cc(O)ccc12`, the molecule was classed as inactive in test [11] and in [5]. In addition, the values for the AC50 in [12], in test [7] and in test [9] were 21 µM (active), 35.6 µM (active) and 25 µM (active), respectively.
For `C=C(C)C(N)=O`, in [13], the outcome was inactive.
